Bioassay records: PubChem BioAssay, several laboratories
SRC1 inh = inhibitors of human steroid receptor coactivator 1 (SRC1); 360,000 tested, 0.12% active; inhibition, % at 3.6 µM; AID 588354; HEK293 GAL4-SRC1 luciferase reporter, luminescence; Q15788;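 active = inhibition above the campaign mean plus 3 SD, with each screening campaign given its own cutoff, cut at about 60% in these data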;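 note: 0% = DMSO treated cells and 100% = gossypol at 36 µM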
Target sequence (Q15788 whole entry, looked up, the tested form may be a part): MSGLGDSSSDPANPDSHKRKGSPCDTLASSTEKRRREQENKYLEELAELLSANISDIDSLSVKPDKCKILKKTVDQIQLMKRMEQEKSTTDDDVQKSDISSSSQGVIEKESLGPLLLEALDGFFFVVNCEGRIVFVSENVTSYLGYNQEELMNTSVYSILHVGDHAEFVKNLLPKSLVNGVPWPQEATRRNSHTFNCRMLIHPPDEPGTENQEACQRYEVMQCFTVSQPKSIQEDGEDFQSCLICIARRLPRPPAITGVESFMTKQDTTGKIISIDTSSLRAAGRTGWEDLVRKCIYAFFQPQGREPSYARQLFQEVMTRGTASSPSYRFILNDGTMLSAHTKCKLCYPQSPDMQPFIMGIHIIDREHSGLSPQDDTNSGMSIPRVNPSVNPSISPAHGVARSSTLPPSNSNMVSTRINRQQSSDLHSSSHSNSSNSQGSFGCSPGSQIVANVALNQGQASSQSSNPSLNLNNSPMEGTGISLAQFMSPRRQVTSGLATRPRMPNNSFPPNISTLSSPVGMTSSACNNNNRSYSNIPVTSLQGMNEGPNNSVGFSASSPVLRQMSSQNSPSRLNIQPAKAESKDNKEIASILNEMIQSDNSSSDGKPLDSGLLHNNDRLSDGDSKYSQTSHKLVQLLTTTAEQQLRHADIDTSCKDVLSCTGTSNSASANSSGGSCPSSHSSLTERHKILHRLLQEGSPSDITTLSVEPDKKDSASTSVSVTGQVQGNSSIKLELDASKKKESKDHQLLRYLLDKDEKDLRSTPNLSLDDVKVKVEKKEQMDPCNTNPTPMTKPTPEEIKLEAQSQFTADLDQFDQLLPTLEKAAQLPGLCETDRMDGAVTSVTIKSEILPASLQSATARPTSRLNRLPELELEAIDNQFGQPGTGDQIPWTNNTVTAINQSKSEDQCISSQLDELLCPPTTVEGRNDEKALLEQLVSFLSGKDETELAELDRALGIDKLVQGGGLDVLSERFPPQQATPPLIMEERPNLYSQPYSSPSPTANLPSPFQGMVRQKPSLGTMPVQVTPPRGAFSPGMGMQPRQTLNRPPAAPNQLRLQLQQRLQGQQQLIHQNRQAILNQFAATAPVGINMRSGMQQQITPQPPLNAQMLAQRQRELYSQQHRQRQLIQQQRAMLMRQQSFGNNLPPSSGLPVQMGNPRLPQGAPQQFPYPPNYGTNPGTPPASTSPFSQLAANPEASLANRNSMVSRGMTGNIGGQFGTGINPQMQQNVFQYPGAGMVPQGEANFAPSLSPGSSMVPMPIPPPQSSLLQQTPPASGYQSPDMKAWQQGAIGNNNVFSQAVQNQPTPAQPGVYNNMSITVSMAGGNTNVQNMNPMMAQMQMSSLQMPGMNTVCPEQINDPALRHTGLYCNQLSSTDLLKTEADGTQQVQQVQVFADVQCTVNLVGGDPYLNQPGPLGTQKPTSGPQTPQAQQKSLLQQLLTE
NCOA2 inhibitor = human SRC2 (NCOA2) inhibition; HEK293 GAL4-SRC2 luciferase reporter, luminescence; 370,000 tested, 0.17% active; Q15596; inhibition, % at 9 µM;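 active = inhibition above the mean inhibition of all tested compounds plus 3 SD, set per campaign, cut at about 52% in these data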;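 note: 0% = DMSO treated cells and 100% = cells given Gossypol at 36 µM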
Gli-Sufu block = Gli-Sufu pathway antagonism; Sufu-KO-LIGHT fibroblasts, Gli luciferase reporter luminescence; inhibition, % at 5 µM; 340,000 tested, 0.74% active; AID 588413;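 active = inhibition above about 55%, limit read from the data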;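 note: 0% = DMSO-treated cells and 100% = wells with medium but no cells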
NR2F2 inh = inhibitors of human COUP-TFII (NR2F2) | P24468 | HEK293T NGFI-A luciferase reporter, luminescence | inhibition, % at 8.6 µM | 370,000 tested, 0.7% active | AID 686940;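 active = inhibition above a per-plate cutoff, mean inhibition of test wells between control levels plus 3 SD, cut at about 38% in these data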;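 note: cells cotransfected with COUP-TFII expression vector driving the NGFI-A reporter; 0% = median of COUP-TF2 test wells and 100% = reporter-only cells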
SRC3 inh = human NCOA3 inhibition; Q9Y6Q9; HEK293 GAL4-SRC3 luciferase reporter, luminescence; inhibition, % at 3.6 µM; 360,000 tested, 0.17% active;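 active = inhibition above a per-campaign cutoff, the mean of all compounds plus 3 SD, cut at about 60% in these data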;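 note: 0% = DMSO-treated cells and 100% = gossypol-treated cells at 36 µM; higher means less SRC3-driven luciferase light from the GAL4 reporter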
LRH-1 inv ag = NR5A2 inverse agonism in reporter assay; HEK293T StAR-luciferase reporter, LRH-1 transfected, 24 h; inhibition, % at 3.6 µM; O00482; 360,000 tested, 0.13% active; AID 602396;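 active = inhibition above the mean inhibition of all tested compounds plus 3 SD, cut at about 73% in these data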;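 note: 0% = DMSO wells and 100% = reporter-only cells lacking LRH-1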
Gal4-VP16 ctr = VP16 inhibition counter-screen for COUP-TFII. inhibition, % at 8.5 µM. 2,500 tested, 25% active. AID 687007. shares compounds with NR2F2 inh. HEK293 Gal4-VP16 luciferase reporter, luminescence; in the data active = inhibition above about 13%
NR2F2 inh conf = COUP-TFII (NR2F2) inhibition, confirmation assay; 2,500 tested, 45% active; AID 687008; HEK293 NGFI-A luciferase reporter, luminescence; shares compounds with NR2F2 inh; inhibition, % at 8.5 µM;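 active = mean inhibition over three repeats above a set limit taken from the earlier primary screen, cut at about 38% in these data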;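 note: 100% = cells given the luciferase reporter alone without the COUP-TF2 vector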
The depositor's hits bear a star; nt = no result given. An excerpt weighted towards active compounds, which were near 1.3% of everything screened.

SMILES	SRC1 inh	NCOA2 inhibitor	Gli-Sufu block	NR2F2 inh	SRC3 inh	LRH-1 inv ag	Gal4-VP16 ctr	NR2F2 inh conf
CC(=O)OC1CC(OC2C(O)CC(OC3C(O)CC(OC4CCC5(C)C(CCC6C5CC(O)C5(C)C(C7=CC(=O)OC7)CCC65O)C4)OC3C)OC2C)OC(C)C1OC1OC(CO)C(O)C(O)C1O (centres undefined)	87*	61*	-9	79*	90*	103*	52*	76*
C=C(C=O)CC1CC(O)[C@]2(C)OC3CC4OC5C[C@]6(C)O[C@]7(C)CCC8OC9C[C@]%10(C)OC%11C(C)=CC(=O)OC%11CC%10OC9C[C@@H](C)C8OC7CC6O[C@]5(C)C/C=C\C4OC3CC2O1 (some centres undefined)	nt	nt	nt	76*	nt	nt	1	9
COC1C(O)C(C)OC(OC2CCC3(C)C(CCC4C3C(O)CC3(C)C(C5=CC(=O)OC5)CCC43O)C2)C1O (centres undefined)	87*	58*	12	77*	90*	101*	54*	79*
C[C@]12CC[C@H](O)C[C@H]1CC[C@@H]1[C@@H]2CC[C@]2(C)[C@@H](C3=CC(=O)OC3)CC[C@]12O	83*	49	0	77*	85*	102*	47*	74*
O=C(O)CCl	nt	3	nt	13	nt	nt	nt	nt
CN1C[C@H](O)[C@H]2C[C@@H]1c1ccccc1O2	nt	20	nt	-14	nt	nt	nt	nt
CC(C)S(=O)(=O)N1Cc2ccc(Br)cc2-n2nncc2C1	nt	9	nt	12	nt	nt	nt	nt
COC(=O)C1=C[C@H]([C@@H](C)[C@H](OC)c2ccccc2Br)[C@@H]2[C@H]1c1ccccc1N2C	nt	-15	nt	21	nt	nt	nt	nt
CC12CCC(O)CC1CCC1C2CCC2(C)C(C3=CC(=O)OC3)CCC12O (centres undefined)	82*	47	1	72*	84*	99*	45*	72*
CCOC(=O)[C@]12Cc3cc(C)ccc3[C@H]1N(C1CCCCC1)C(=O)c1ccccc12	nt	20	nt	36	nt	61	nt	nt
C[C@]12CCC3C(CC[C@H]4C[C@@H](O)CC[C@]34C)[C@H]1C=CC2=O (some centres undefined)	-12	8	6	1	-1	13	nt	nt
Cc1cccc(C(C)c2cnc[nH]2)c1C (centres undefined)	nt	18	nt	1	nt	nt	nt	nt
CCCCCCCn1c(=O)c(C(=O)Nc2cnccn2)c(O)c2ccccc21	-15	-10	31	-7	55	12	nt	nt
O=c1[nH]c2ccccc2n1C1CCN(C(c2ccccc2OC(F)(F)F)c2nnnn2Cc2ccccc2)CC1 (centres undefined)	34	33	nt	42*	37	-6	15*	28
C=C1C(=O)OC2C1CCC(C)C1(O)C=CC(=O)C21C (centres undefined)	-54	-7	-23	-5	-14	-51	nt	nt
Cc1ccccc1[N+](=O)[O-]	6	19	14	0	4	-5	nt	nt
